From PubChem BioAssay AID1508625 (Wald Lab, School of Medicine, Case Western Reserve …, 2021)

Assay: enhancers of NK cell killing of ovarian tumor cells, primary screen, imaging, OVCAR3, primary NK cells, calcein-AM imaging (AID 1508625);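 further: compound given to NK cells 16 h before adding targets at 1.5 to 1 ratio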
Conditions: OVCAR3 lysis by primary NK cells, at 5 µM; z-score: measured here: robust Z-score, single-point normalisation

| SMILES | corrected activity, negative = more killing | z-score |
| --- | --- | --- |
| CSc1nnc2c(n1)OC(c1ccc(C(=O)O)cc1)Nc1ccccc1-2 (configuration not stated) | -1.74% | -0.616 |
| Cc1sc(NC(=O)C2c3ccccc3Oc3ccccc32)c(C(N)=O)c1C | -5.26% | -2.16 |
| O=C1CCC(=O)N1c1ccc(NCc2ccc(Cl)cc2)c([N+](=O)[O-])c1 | -4.48% | -1.63 |
| COc1ccc(CNCC2OCCc3ccccc32)cc1OC (configuration not stated) | -5.1% | -1.95 |
| O=C1C2C3C=CC(C3)C2C(=O)N1CCCO (configuration not stated) | -1% | -0.311 |
| CCN(CC)c1cc(O)c2c(c1N)C(=O)c1ccccc1C2=O | -2.05% | -0.772 |
| CC(=O)Nc1ccc(NC(=O)CC2OCC3CCCCN3C2=O)cc1 (configuration not stated) | -5.1% | -1.95 |
| Cc1nc2sccn2c1C(=O)NN=Cc1ccc(C(C)C)cc1 | -4.02% | -1.71 |
| O=C(CCCn1c(=S)[nH]c2cc3c(cc2c1=O)OCO3)NC1CC1 | -7.46% | -1.98 |
| CCCCOc1ccc(CN2CCN3CCCC3C2C)cc1 (configuration not stated) | -3.8% | -1.66 |
| CCCCN(C)C(=O)c1cc2c(=O)n3cccc(C)c3nc2s1 | -6.29% | -1.78 |
| CCOc1ccc(S(=O)(=O)NC(C)C)c2cccnc12 | -3.65% | -1.16 |
| Cc1ccc(Cl)cc1-n1c(CCC(=O)O)ccc1-c1ccccc1 | 1.25% | 0.373 |
| Cc1ccc(Cl)cc1N1C(=O)CN(Cc2cccs2)C1=S | -2.1% | -0.567 |
| O=C(Nc1ccc(Br)cc1)C1CCN(S(=O)(=O)c2cccc3nonc23)CC1 | -3.15% | -0.893 |
| CCOc1ccc2cc(C3=NN(C(=O)CCC(=O)O)C(c4ccc(Br)cc4)C3)c(Cl)nc2c1 (configuration not stated) | -2.89% | -1.55 |
